These results are taken from PubChem BioAssay (NCI).

Values joined by “and” are separate entries in the source; they are usually repeats but may differ in a detail not shown here. Identical values can stand only once. This is part of a sample that, as a whole, favours compounds with a hit. Of some 83,000 tested, about 20% had one in any assay.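 Testing used 96-well plates and a 48-hour single-concentration exposure. Example: -40 means 40% of the starting cells died.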 Active and inactive are the calls of the source. How the source made its calls: active means growth percent below 10; inactive means the rest.

For the first experiment, the system named is 786-0 renal. Put plainly: NCI-60 one-dose screen, 48 h (100 = growth as untreated, 0 = no growth, -100 = all killed). Conditions: 10 µM unless noted.
On to `COc1ccc(NC2=C(I)C(=O)C(C)=C(C)C2=O)cc1`, for which the growth was 42.2% (inactive).

With `CC(=O)Nc1cccc(-n2c(COc3ccc(Br)cc3)nc3ccccc32)c1`, the growth was 115% (inactive) and 103% (inactive).

For the compound `CCCSc1nnc(-c2sc3nc4ccccc4n3c2C)o1`, the growth is 81.5% (inactive).

Consider `COc1cc(/C=N/NC(=O)c2ccc(OCc3nc4ccc(C)cc4[nH]3)cc2)cc(OC)c1OC`, for which the growth is 41.2% (inactive).

Regarding `COc1cc(CNC(=O)C[C@H](C)CCC=C(C)C)ccc1OCc1cn(-c2ccccc2Cl)nn1`, the growth is 87.7% (inactive).

`Cc1ccc(C(=O)Nc2cc(-n3ccnc3)cc(C(F)(F)F)c2)cc1-n1cc(-c2cnc3cccnn23)nn1`: the growth is 103% (inactive).

As for `O=C(Nc1ccc(Cl)c(C(F)(F)F)c1)N1CCN(c2cc(-c3cn(-c4ccccc4)nc3-c3cccc(O)c3)ccn2)CC1`, the growth is 8.51% (active).

As to `FC(F)(F)CN1CCN(CCn2c(C(F)(F)F)cc3c(Cl)ncnc32)CC1`, the growth is 84.6% (inactive).

Regarding `COc1cccc(C(N)=Nc2ccc(OCCCCCCCCn3cncn3)cc2)c1`, the growth was 28.4% (inactive).

`Nc1nnc(-c2cncc(Br)c2)c(-c2c[nH]c3ccc(Br)cc23)n1`: the growth is 55.5% (inactive).

Turning to `Nc1cc(-c2c[nH]c3ccc(Cl)cc23)nc2cc(-c3c[nH]c4ccccc34)nn12`, the growth is -52.1% (active).

With `CN(C)CCOc1ccc(C(=O)C2[C@H](c3ccc(Cl)cc3)[C@@H](c3ccccc3)NC23C(=O)Nc2ccc(Cl)cc23)cc1` (some centres undefined), the growth is -94% (active).

As for `O=C(NNC(=S)NC(=O)c1ccccc1)c1ccc(OCc2nc3ccc(Cl)cc3[nH]2)cc1`, the growth was 0.779% (active).

With `O=C(c1ccc(Cl)cc1)C1[C@H](c2ccccc2Cl)[C@@H](c2ccccc2)NC12C(=O)Nc1ccc(Br)cc12` (some centres undefined), the growth was -67% (active).

As to `COc1ccc(CCC2NCCc3c(Br)c4c(c(OC)c32)OCO4)cc1` (centres undefined), the growth was 8.08% (active).

Turning to `O=C(Nc1ccc(Br)cc1)Nc1ccc(-c2ccc3c(c2)NC(=O)/C3=C\c2ccc[nH]2)cc1`, the growth is 61% (inactive).

Consider `O=C(Nc1ccc(S(=O)(=O)N2CCCCC2)cc1)C(Cl)Cl`, for which the growth is 98.9% (inactive).

In the case of `O=C(N/N=C/c1ccc(Br)o1)c1[nH]c2ccc(Br)cc2c1-c1ccccc1`, the growth was -52.7% (active).

For `COc1cc(/C=C/C(=O)c2ccc(S(=O)(=O)NCCNc3nc(N(C)C)nc(N4CCOCC4)n3)cc2)cc(OC)c1OC`, the growth is -65.1% (active).

With `CCCCNC(=S)Nc1ccc(OCc2nc3ccc(Cl)cc3[nH]2)cc1`, the growth is 31.3% (inactive).

Turning to `COc1ccc(-c2cc(C(=O)N=Nc3c(O)[nH]c4ccc(Cl)cc34)c3ccccc3n2)cc1OC`, the growth is 106% (inactive).

As to `NS(=O)(=O)c1cccc(Nc2nc(SCC(=O)c3ccc(F)cc3)nc3ccccc23)c1`, the growth was 26.1% (inactive).

On to `COc1ccc2[nH]c(O)c(N=Nc3nc(-c4ccccc4)cs3)c2c1`, for which the growth is -44.8% (active).

For the compound `COc1ccc(OC)c(Cn2cc(C#N)c(N)c2C(=O)c2ccc(Br)cc2)c1`, the growth is 63.9% (inactive).

Regarding `CC1=C(C)C(=O)C(N2CCSCC2)=CC1=O`, the growth is 99.4% (inactive).

Regarding `N#Cc1c(-c2ccc(F)cc2)nc(SCc2ccc(F)cc2)nc1N1CCNCC1`, the growth was -79.1% (active).

Regarding `COc1ccc2[nH]cc(-c3cc4nc(-c5cn(C)c6ncccc56)cc(N)n4n3)c2c1`, the growth was -90.3% (active).

`O=C1Nc2ccccc2/C1=C\c1ccc(OCC(=O)c2ccc(Br)cc2)cc1`: the growth was 89.8% (inactive).

Consider `Nc1nn2c(-c3cc4ccccc4oc3=O)ccnc2c1N=Nc1ccccc1`, for which the growth was 41.4% (inactive).

With `O=c1c(-c2nc(-c3ccccc3)c(-c3ccccc3)[nH]2)coc2ccc(F)cc12`, the growth is 87.2% (inactive).

As to `Cc1ccccc1Nc1nnc(-c2c[nH]c3ccccc23)o1`, the growth is 40% (inactive).

As for `O=CNc1cccc(-n2cnc3cc(-c4ccc(O)cc4)ccc32)c1`, the growth was 39.1% (inactive).

Turning to `CC1(C)CC(=O)C2=C(C1)OC(N)=C(c1nc3ccccc3[nH]1)C2c1ccc(Cl)cc1` (centres undefined), the growth is 62.1% (inactive) and 102% (inactive).

As for `CN1C(=O)/C(=C\C(=O)c2cc3ccccc3oc2=O)c2ccccc21`, the growth is 80.7% (inactive).

As to `Cc1cc(N=C(N)c2ccccc2)ccc1OCCCCCCCCn1ccnc1`, the growth is 4.01% (active).

For the compound `Cc1ccc(C2CC(c3ccc(NC(=S)Nc4ccccc4)cc3)=NN2c2ccc(S(N)(=O)=O)cc2)cc1` (centres undefined), the growth is 18.6% (inactive).

Take `COc1cc(CNC(=O)[C@]23CCC(C)(C)CC2C2=CCC4[C@@]5(C)CCC(OC(C)=O)C(C)(C)C5CC[C@@]4(C)[C@]2(C)CC3)ccc1OCc1cn(-c2ccc(Cl)cc2Cl)nn1` (some centres undefined): the growth is 107% (inactive).

As for `Nc1ccc(-c2ccc3ncnc(N4CCc5cc(F)c(Cl)cc54)c3c2)cn1`, the growth is -69.8% (active).

The subject of the next experiment is COLO 205 colon. The experiment is described as above. Particulars: 10 µM unless noted.
Take `COc1ccc(NC2=C(I)C(=O)C(C)=C(C)C2=O)cc1`: the growth is 123% (inactive).

As to `CC(=O)Nc1cccc(-n2c(COc3ccc(Br)cc3)nc3ccccc32)c1`, the growth is 108% (inactive) and 124% (inactive).

As to `CCCSc1nnc(-c2sc3nc4ccccc4n3c2C)o1`, the growth was 131% (inactive).

On to `COc1cc(/C=N/NC(=O)c2ccc(OCc3nc4ccc(C)cc4[nH]3)cc2)cc(OC)c1OC`, for which the growth is 8.02% (active).

Take `COc1cc(CNC(=O)C[C@H](C)CCC=C(C)C)ccc1OCc1cn(-c2ccccc2Cl)nn1`: the growth is 71.7% (inactive).

Turning to `Cc1ccc(C(=O)Nc2cc(-n3ccnc3)cc(C(F)(F)F)c2)cc1-n1cc(-c2cnc3cccnn23)nn1`, the growth was 42.2% (inactive).

Consider `O=C(Nc1ccc(Cl)c(C(F)(F)F)c1)N1CCN(c2cc(-c3cn(-c4ccccc4)nc3-c3cccc(O)c3)ccn2)CC1`, for which the growth was -2.61% (active).

Take `FC(F)(F)CN1CCN(CCn2c(C(F)(F)F)cc3c(Cl)ncnc32)CC1`: the growth is 70.5% (inactive).

As for `Nc1nnc(-c2cncc(Br)c2)c(-c2c[nH]c3ccc(Br)cc23)n1`, the growth is 51.3% (inactive).

In the case of `Nc1cc(-c2c[nH]c3ccc(Cl)cc23)nc2cc(-c3c[nH]c4ccccc34)nn12`, the growth is -86% (active).

In the case of `CN(C)CCOc1ccc(C(=O)C2[C@H](c3ccc(Cl)cc3)[C@@H](c3ccccc3)NC23C(=O)Nc2ccc(Cl)cc23)cc1` (some centres undefined), the growth was -76.9% (active).

With `O=C(NNC(=S)NC(=O)c1ccccc1)c1ccc(OCc2nc3ccc(Cl)cc3[nH]2)cc1`, the growth is -22.5% (active).

Consider `O=C(c1ccc(Cl)cc1)C1[C@H](c2ccccc2Cl)[C@@H](c2ccccc2)NC12C(=O)Nc1ccc(Br)cc12` (some centres undefined), for which the growth was -83.3% (active).

With `COc1ccc(CCC2NCCc3c(Br)c4c(c(OC)c32)OCO4)cc1` (centres undefined), the growth is -37.5% (active).

With `O=C(Nc1ccc(Br)cc1)Nc1ccc(-c2ccc3c(c2)NC(=O)/C3=C\c2ccc[nH]2)cc1`, the growth was 57.2% (inactive).

For `O=C(Nc1ccc(S(=O)(=O)N2CCCCC2)cc1)C(Cl)Cl`, the growth is 120% (inactive).

For the compound `O=C(N/N=C/c1ccc(Br)o1)c1[nH]c2ccc(Br)cc2c1-c1ccccc1`, the growth is -13.5% (active).

Consider `COc1cc(/C=C/C(=O)c2ccc(S(=O)(=O)NCCNc3nc(N(C)C)nc(N4CCOCC4)n3)cc2)cc(OC)c1OC`, for which the growth was 28.3% (inactive).

Take `CCCCNC(=S)Nc1ccc(OCc2nc3ccc(Cl)cc3[nH]2)cc1`: the growth is 24.9% (inactive).

As to `COc1ccc(-c2cc(C(=O)N=Nc3c(O)[nH]c4ccc(Cl)cc34)c3ccccc3n2)cc1OC`, the growth was 125% (inactive).

For `NS(=O)(=O)c1cccc(Nc2nc(SCC(=O)c3ccc(F)cc3)nc3ccccc23)c1`, the growth was 26.4% (inactive).

In the case of `COc1ccc2[nH]c(O)c(N=Nc3nc(-c4ccccc4)cs3)c2c1`, the growth was 30% (inactive).

As to `COc1ccc(OC)c(Cn2cc(C#N)c(N)c2C(=O)c2ccc(Br)cc2)c1`, the growth is 30.4% (inactive).

In the case of `CC1=C(C)C(=O)C(N2CCSCC2)=CC1=O`, the growth was 121% (inactive).

With `N#Cc1c(-c2ccc(F)cc2)nc(SCc2ccc(F)cc2)nc1N1CCNCC1`, the growth is -68.8% (active).

Turning to `COc1ccc2[nH]cc(-c3cc4nc(-c5cn(C)c6ncccc56)cc(N)n4n3)c2c1`, the growth was -49.9% (active).

Take `O=C1Nc2ccccc2/C1=C\c1ccc(OCC(=O)c2ccc(Br)cc2)cc1`: the growth is 65.9% (inactive).

`Nc1nn2c(-c3cc4ccccc4oc3=O)ccnc2c1N=Nc1ccccc1`: the growth is 114% (inactive).

Take `O=c1c(-c2nc(-c3ccccc3)c(-c3ccccc3)[nH]2)coc2ccc(F)cc12`: the growth is 53% (inactive).

Take `Cc1ccccc1Nc1nnc(-c2c[nH]c3ccccc23)o1`: the growth is -32.7% (active).

For the compound `O=CNc1cccc(-n2cnc3cc(-c4ccc(O)cc4)ccc32)c1`, the growth is 39% (inactive).

For the compound `CC1(C)CC(=O)C2=C(C1)OC(N)=C(c1nc3ccccc3[nH]1)C2c1ccc(Cl)cc1` (centres undefined), the growth is 78.8% (inactive) and 121% (inactive).

`CN1C(=O)/C(=C\C(=O)c2cc3ccccc3oc2=O)c2ccccc21`: the growth is 52.2% (inactive).

Turning to `Cc1ccc(C2CC(c3ccc(NC(=S)Nc4ccccc4)cc3)=NN2c2ccc(S(N)(=O)=O)cc2)cc1` (centres undefined), the growth was -3.89% (active).

For the compound `COc1cc(CNC(=O)[C@]23CCC(C)(C)CC2C2=CCC4[C@@]5(C)CCC(OC(C)=O)C(C)(C)C5CC[C@@]4(C)[C@]2(C)CC3)ccc1OCc1cn(-c2ccc(Cl)cc2Cl)nn1` (some centres undefined), the growth is 118% (inactive).

As to `Nc1ccc(-c2ccc3ncnc(N4CCc5cc(F)c(Cl)cc54)c3c2)cn1`, the growth is 50% (inactive).
